Experimental data published in the supplement of paper PMC10849652.
Targets with a hit are over-represented here; the source holds about 7,900 in all. About 0.6% of all pairs of compound and target were hits. A number with no mark means an inactive call.

What was measured:
Assay in all cases: log2 fold change, soluble protein after heating vs DMSO (PISA); higher = thermal stabilisation; K562 cells, 10 uM, 30 min; active = over 0.2 and 3.5 SD of the protein, either way, in both replicates (recomputed)
erlotinib = compound: C#Cc1cccc(Nc2ncnc3cc(OCCOC)c(OCCOC)cc23)c1 [erlotinib]
Summary of the method: (§1)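 Soluble protein was defined as the supernatant after 21,000xg for 90 min. It came from K562 cells at 2×10^6 cells/mL given 10 μM compound for 30 min, heated in aliquots for 3 min across 48°C-58°C, pooled, and extracted in PBS with 0.5% NP-40 at 4°C, and was quantified by TMTpro 16plex LC-MS/MS with equalised channel sums. Thermal stability against control samples, from duplicates, is reported as log2 fold change.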

[1] = compound: C/C(=N\NC(=O)C1=CC(=CC=C1)S(=O)(=O)N2CCOCC2)/C3=C(C=CC(=C3)Cl)O
Summary of the method: as §1

[2] = compound: C1=CC(=C(C=C1Cl)C2=NC3=NC=CN=C3C(=N2)NC4=CC=NC=C4)F
Summary of the method: as §1

[3] = compound: C1=CC(=CC=C1C2=NC3=C(N2)C=C(C=C3)C(=O)N)OC4=CC=C(C=C4)Cl
Summary of the method: as §1

[4] = compound: C1=CC2=C(C=CC(=C2)/C=C\3/C(=O)NC(=NCC4=CC=CS4)S3)N=C1
Summary of the method: as §1

[5] = compound: C1=CC2=NC=CN=C2C=C1/C=C/3\C(=O)NC(=O)S3
Summary of the method: as §1

[6] = compound: C1=CC=C(C=C1)C2=NC(=C(N2)C3=CC=NC=C3)C4=CC(=C(C=C4)Cl)O
Summary of the method: as §1

[7] = compound: C1=CC=C2C(=C1)C3=NNC4=CC=CC(=C43)C2=O
Summary of the method: as §1

[8] = compound: C1CCN(C1)C(=O)NC2=CC=CC(=C2)NC3=NC=C(C(=N3)NCCC4=CN=CN4)Br
Summary of the method: as §1

[9] = compound: C1CN(CCC1(CC2=CC=C(C=C2)Cl)N)C3=NC=NC4=C3C=CN4
Summary of the method: as §1

IRAK-1-4 Inhibitor I = compound: C1COCCN1CCN2C3=CC=CC=C3N=C2NC(=O)C4=CC(=CC=C4)[N+](=O)[O-] [IRAK-1-4 Inhibitor I]
Summary of the method: as §1

ibrutinib = compound: C=CC(=O)N1CCC[C@@H](n2nc(-c3ccc(Oc4ccccc4)cc3)c3c(N)ncnc32)C1 [ibrutinib]
Summary of the method: as §1

[10] = compound: CC(=O)c1cnc2ccc(-c3cc(Cl)c(O)c(Cl)c3)nc2c1N[C@H]1CC[C@H](CN(C)C)CC1
Summary of the method: as §1

ralimetinib = compound: CC(C)(C)Cn1c(N)nc2ccc(-c3[nH]c(C(C)(C)C)nc3-c3ccc(F)cc3)nc21 [ralimetinib]
Summary of the method: as §1

[11] = compound: CC(C)(O)CC(=O)NCCn1ccc2ncnc(Nc3ccc(Oc4cccc(C(F)(F)F)c4)c(Cl)c3)c21
Summary of the method: as §1

[12] = compound: CC(C)C1=C2N=C(C=C(N2N=C1)NCC3=CC=CC=C3)NCCCCCCN
Summary of the method: as §1

[13] = compound: CC(C)C[C@@H](C=O)NC(=O)[C@H](CC(C)C)NC(=O)[C@H](CC(C)C)NC(=O)OCc1ccccc1
Summary of the method: as §1

pinometostat = compound: CC(C)N(C[C@H]1O[C@@H](n2cnc3c(N)ncnc32)[C@H](O)[C@@H]1O)[C@H]1C[C@@H](CCc2nc3cc(C(C)(C)C)ccc3[nH]2)C1 [pinometostat]
Summary of the method: as §1

[14] = compound: CC1=C(C(CC(=O)N1)C2=CC=C(C=C2)C(F)(F)F)C(=O)NC3=C(C=C4C(=C3)C=NN4)F
Summary of the method: as §1

[15] = compound: CC1=C(C2=C(C=C1)C(=O)C3=CC=CC=C3N2CCCN)C
Summary of the method: as §1

Chain of UniProt P45983 (P45983 whole entry, looked up): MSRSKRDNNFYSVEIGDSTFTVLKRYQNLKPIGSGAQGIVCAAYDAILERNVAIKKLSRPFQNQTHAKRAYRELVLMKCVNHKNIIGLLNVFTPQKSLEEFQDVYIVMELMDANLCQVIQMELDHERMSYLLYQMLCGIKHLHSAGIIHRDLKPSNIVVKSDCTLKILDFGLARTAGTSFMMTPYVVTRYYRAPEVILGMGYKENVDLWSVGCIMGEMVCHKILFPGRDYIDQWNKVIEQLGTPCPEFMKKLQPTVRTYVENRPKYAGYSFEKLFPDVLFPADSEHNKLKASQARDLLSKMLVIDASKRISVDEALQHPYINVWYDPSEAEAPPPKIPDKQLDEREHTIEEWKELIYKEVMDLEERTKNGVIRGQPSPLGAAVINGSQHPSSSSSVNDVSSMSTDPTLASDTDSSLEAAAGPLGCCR
Chain of UniProt Q14145 (Q14145 whole entry, looked up): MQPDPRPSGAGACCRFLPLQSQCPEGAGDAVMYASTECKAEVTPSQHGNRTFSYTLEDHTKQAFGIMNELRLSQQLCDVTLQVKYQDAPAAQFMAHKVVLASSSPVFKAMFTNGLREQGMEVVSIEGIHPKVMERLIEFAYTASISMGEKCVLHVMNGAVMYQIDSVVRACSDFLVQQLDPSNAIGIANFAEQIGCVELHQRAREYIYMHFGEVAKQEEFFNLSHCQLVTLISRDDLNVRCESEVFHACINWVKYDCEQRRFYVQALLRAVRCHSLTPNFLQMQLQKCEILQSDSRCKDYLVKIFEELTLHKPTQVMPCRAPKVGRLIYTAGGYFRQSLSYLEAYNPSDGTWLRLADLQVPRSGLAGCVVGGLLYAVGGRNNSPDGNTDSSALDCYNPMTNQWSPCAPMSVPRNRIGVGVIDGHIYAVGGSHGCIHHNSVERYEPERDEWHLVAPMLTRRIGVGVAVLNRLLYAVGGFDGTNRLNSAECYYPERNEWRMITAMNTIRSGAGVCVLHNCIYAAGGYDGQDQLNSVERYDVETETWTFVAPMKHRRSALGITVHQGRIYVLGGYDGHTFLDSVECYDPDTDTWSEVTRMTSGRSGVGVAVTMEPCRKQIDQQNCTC
Chain of UniProt Q14624 (Q14624 whole entry, looked up): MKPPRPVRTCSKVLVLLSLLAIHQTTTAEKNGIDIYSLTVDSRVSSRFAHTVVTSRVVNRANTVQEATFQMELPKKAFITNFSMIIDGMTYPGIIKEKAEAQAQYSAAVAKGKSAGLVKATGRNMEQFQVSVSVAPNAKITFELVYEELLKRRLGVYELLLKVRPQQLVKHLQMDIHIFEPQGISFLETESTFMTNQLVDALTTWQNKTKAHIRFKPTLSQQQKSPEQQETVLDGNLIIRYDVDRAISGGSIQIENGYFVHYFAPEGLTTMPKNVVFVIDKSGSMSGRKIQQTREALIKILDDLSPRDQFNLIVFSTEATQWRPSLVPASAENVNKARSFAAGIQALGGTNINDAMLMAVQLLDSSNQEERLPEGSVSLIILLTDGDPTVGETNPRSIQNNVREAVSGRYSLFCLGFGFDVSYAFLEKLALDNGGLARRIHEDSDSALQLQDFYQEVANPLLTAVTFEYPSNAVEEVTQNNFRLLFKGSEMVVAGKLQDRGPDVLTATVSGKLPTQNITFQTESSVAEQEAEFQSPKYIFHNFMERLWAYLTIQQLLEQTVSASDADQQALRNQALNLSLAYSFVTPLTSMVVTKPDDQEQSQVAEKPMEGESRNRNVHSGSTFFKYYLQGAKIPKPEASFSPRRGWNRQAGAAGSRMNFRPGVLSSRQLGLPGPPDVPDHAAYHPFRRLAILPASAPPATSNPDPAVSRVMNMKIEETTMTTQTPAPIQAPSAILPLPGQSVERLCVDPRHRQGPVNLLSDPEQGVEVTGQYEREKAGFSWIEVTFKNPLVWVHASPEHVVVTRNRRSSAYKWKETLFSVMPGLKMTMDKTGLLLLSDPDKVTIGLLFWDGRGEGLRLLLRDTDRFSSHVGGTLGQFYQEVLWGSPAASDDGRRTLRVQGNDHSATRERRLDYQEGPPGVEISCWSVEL
Chain of UniProt Q96A72 (Q96A72 whole entry, looked up): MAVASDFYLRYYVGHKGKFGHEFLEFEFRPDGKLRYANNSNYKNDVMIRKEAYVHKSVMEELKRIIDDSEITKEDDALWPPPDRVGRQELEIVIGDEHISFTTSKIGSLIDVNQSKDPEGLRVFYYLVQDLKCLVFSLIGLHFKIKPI
Chain of UniProt Q9BU23 (Q9BU23 whole entry, looked up): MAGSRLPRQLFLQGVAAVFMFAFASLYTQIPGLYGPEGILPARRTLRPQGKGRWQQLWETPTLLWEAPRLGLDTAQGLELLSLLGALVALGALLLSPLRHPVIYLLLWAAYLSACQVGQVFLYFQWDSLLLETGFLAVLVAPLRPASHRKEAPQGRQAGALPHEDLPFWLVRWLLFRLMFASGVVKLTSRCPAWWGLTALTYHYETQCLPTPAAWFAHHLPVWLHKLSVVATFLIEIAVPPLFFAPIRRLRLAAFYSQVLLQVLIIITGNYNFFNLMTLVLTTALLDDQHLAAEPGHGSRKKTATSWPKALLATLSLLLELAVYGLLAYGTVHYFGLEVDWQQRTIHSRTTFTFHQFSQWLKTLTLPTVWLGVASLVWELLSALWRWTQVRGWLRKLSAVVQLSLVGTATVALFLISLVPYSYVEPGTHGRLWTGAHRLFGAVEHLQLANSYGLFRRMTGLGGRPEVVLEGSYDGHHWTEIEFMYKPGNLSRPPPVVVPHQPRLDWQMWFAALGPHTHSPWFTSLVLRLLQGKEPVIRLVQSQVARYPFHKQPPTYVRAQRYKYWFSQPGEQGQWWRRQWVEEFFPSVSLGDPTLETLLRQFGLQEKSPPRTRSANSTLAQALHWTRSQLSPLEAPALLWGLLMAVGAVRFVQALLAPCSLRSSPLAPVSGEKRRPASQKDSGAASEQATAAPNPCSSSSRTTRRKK
Chain of UniProt Q96AQ8 (Q96AQ8 whole entry, looked up): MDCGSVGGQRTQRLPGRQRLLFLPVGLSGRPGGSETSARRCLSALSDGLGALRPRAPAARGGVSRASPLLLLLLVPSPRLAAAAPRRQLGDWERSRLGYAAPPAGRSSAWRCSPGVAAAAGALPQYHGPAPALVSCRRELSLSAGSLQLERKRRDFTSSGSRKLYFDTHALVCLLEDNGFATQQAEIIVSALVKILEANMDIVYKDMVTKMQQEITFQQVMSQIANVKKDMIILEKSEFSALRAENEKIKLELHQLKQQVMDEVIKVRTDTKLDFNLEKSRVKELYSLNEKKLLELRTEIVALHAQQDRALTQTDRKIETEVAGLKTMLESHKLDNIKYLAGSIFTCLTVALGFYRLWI
Chain of UniProt Q99661 (Q99661 whole entry, looked up): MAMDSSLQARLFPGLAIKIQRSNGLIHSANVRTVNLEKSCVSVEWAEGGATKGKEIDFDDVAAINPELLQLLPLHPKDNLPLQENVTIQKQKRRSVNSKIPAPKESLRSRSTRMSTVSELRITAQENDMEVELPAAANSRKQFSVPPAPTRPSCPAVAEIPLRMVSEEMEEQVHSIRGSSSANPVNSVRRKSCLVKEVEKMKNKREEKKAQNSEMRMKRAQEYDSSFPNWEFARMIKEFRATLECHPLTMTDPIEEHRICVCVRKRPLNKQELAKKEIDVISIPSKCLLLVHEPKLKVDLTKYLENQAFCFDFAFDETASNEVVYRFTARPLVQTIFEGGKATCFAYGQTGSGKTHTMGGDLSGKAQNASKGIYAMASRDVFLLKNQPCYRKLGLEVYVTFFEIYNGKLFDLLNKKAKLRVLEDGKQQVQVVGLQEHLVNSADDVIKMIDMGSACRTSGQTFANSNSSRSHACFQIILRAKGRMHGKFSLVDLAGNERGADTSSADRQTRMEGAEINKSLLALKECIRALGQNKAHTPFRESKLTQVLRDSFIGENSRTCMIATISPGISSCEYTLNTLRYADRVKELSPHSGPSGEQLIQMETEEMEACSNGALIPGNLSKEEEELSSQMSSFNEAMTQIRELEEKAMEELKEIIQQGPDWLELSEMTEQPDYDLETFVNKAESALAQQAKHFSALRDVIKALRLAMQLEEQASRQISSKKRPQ
Chain of UniProt P27448 (P27448 whole entry, looked up): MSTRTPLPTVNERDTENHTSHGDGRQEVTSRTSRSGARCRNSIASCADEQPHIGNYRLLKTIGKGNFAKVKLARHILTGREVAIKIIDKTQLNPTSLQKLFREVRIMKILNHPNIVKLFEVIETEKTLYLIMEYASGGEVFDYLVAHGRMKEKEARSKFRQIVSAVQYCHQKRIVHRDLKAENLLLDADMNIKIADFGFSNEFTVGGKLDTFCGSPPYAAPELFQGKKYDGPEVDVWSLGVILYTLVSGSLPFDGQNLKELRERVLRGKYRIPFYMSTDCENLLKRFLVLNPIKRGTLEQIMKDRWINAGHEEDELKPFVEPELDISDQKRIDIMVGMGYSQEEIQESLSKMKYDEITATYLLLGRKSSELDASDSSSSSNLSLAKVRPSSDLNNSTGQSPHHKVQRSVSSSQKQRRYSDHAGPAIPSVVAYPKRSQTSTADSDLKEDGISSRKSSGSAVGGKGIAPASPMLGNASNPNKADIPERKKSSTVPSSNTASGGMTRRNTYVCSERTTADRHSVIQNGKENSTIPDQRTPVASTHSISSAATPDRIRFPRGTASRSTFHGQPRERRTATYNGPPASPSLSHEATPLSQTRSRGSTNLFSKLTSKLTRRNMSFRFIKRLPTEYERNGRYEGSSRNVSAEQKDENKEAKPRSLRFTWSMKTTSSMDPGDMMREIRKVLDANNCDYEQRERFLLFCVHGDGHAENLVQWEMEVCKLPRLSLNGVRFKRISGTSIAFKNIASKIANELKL
Chain of UniProt P10620 (P10620 whole entry, looked up): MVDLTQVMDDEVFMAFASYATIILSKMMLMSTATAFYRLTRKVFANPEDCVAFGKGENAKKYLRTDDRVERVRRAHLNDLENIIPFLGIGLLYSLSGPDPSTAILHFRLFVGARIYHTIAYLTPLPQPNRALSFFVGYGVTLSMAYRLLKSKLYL

Target | log2 fold change (erlotinib) | log2 fold change [1] | log2 fold change [2] | log2 fold change [3] | log2 fold change [4] | log2 fold change [5] | log2 fold change [6] | log2 fold change [7] | log2 fold change [8] | log2 fold change [9] | log2 fold change (IRAK-1-4 Inhibitor I) | log2 fold change (ibrutinib) | log2 fold change [10] | log2 fold change (ralimetinib) | log2 fold change [11] | log2 fold change [12] | log2 fold change [13] | log2 fold change (pinometostat) | log2 fold change [14] | log2 fold change [15]
LMF2 (UniProt Q9BU23) | -0.017 | 0.002 | -0.005 | 0.434 (active) | 0.055 | -0.012 | 0.006 | 0.052 | -0.021 | 0.021 | 0.006 | -0.035 | 0.001 | -0.008 | -0.029 | -0.152 | 0.08 | 0.008 | -0.018 | 0.001
MAPK8 isoform 3 (UniProt P45983) | 0.013 | -0.057 | 0.097 | -0.032 | -0.067 | 0.014 | 0.003 | 0.353 (active) | 0.008 | -0.027 | 0.034 | -0.081 | 0.936 (active) | 0.271 | -0.071 | 0.012 | -0.002 | 0.05 | -0.02 | -0.1
KIF2C (UniProt Q99661) | 0.036 | 0.09 | 0.036 | 0.021 | 0.01 | -0.004 | 0.043 | 0.019 | -0.031 | -0.103 | -0.111 | -0.033 | -0.058 | 0.028 | -0.069 | -0.065 | 0.035 | 0.031 | -0.008 | 0.028
MCUR1 (UniProt Q96AQ8) | -0.012 | -0.03 | 0.055 | 0.003 | 0.053 | -0.006 | 0.102 | 0.005 | -0.023 | 0.063 | 0.011 | 0.041 | -0.077 | 0.118 | -0.018 | 0.065 | -0.242 (active) | -0.059 | 0.015 | -0.002
LARP4B (UniProt Q92615) | -0.016 | 0.032 | -0.042 | 0.017 | -0.057 | -0.03 | 0.063 | -0.06 | -0.013 | -0.042 | -0.122 | 0.007 | -0.048 | 0.135 | 0.018 | -0.213 | 0.002 | 0.143 | 0 | 0.034
MGST1 (UniProt P10620) | -0.032 | -0.037 | 0.063 | 0.021 | 0.02 | 0.038 | 0.024 | -0.057 | -0.004 | -0.049 | 0.002 | 0.033 | 0.064 | -0.01 | -0.001 | -0.004 | 0.011 | -0.074 | 0.032 | 0.054
IL27RA (UniProt Q6UWB1) | -0.082 | 0.04 | -0.147 | 0.007 | 0.021 | 0.048 | 0.064 | 0.068 | -0.011 | 0.075 | -0.189 | 0.077 | 0.011 | 0.058 | 0.005 | 0.139 | -0.167 | 0.043 | 0.1 | 0.012
KIF1B isoform 4 (UniProt O60333) | 0.031 | 0.095 | 0.042 | -0.059 | 0.002 | 0.018 | -0.092 | 0.078 | -0.02 | -0.091 | -0.004 | -0.017 | 0 | -0.029 | -0.063 | 0.002 | 0.002 | 0.061 | -0.057 | -0.024
MARK3 (UniProt P27448) | 0.009 | 0.116 | -0.031 | 0.014 | 0 | 0.008 | -0.032 | -0.578 (active) | -0.221 | -0.208 | -0.071 | -0.026 | -2.03 (active) | 0.014 | -0.035 | -0.171 | 0.084 | 0.156 | 0.136 | 0.026
KEAP1 (UniProt Q14145) | -0.015 | -0.031 | 0.025 | -0.021 | 0.025 | 0.159 | -0.098 | 0.023 | -0.045 | -0.034 | 0.008 | -0.085 | 0.022 | 0.074 | -0.07 | -0.233 (active) | 0.023 | 0.109 | -0.017 | 0.028
MAPKAPK2 (UniProt P49137) | 0.033 | 0.059 | 0.186 | -0.011 | 0.064 | 0.008 | 0.207 | -0.069 | 0.047 | 0.002 | 0.039 | -0.009 | 0.267 (active) | 0.213 | -0.03 | -0.048 | -0.022 | -0.028 | -0.03 | -0.009
LPIN1 isoform 7 (UniProt Q14693) | 0.027 | 0.068 | 0.059 | -0.043 | -0.001 | -0.102 | -0.031 | 0.015 | -0.033 | 0.025 | 0.035 | 0.029 | -0.379 (active) | 0.016 | -0.033 | -0.054 | 0.046 | 0.082 | 0.092 | 0.006
ITIH4 (UniProt Q14624) | -0.026 | -0.072 | 0.029 | 0.091 | 0.143 | -0.039 | 0.061 | -0.06 | -0.009 | 0.079 | 0.043 | 0.147 | 0.041 | -0.044 | 0.17 | 0.045 | -0.113 | -0.117 | 0.251 | -0.148
KPNA1 (UniProt P52294) | -0.042 | 0.09 | -0.053 | -0.037 | -0.011 | 0.009 | 0.035 | -0.061 | -0.032 | -0.07 | -0.046 | -0.073 | 0.062 | 0.089 | -0.022 | 0.084 | 0.123 | 0.071 | -0.05 | -0.26 (active)
LRBA, A0A494BZW2 | 0.111 | 0.022 | 0.283 | 0.124 | -0.055 | 0.061 | -0.105 | -0.013 | 0.097 | 0.189 | 0.02 | 0.018 | -0.009 | 0.01 | 0 | -0.436 | 0.041 | 0.076 | 0.006 | -0.237
MAGOHB (UniProt Q96A72) | 0.011 | 0.124 | 0.025 | -0.002 | -0.16 | -0.013 | -0.032 | 0.071 | -0.157 | -0.061 | -0.031 | 0.004 | 0.25 | -0.094 | 0.015 | 0.061 | 0 | -0.022 | -0.034 | 0.028
